Sampled rows, rich in hits. Any-hit rate of the full collection: about 7.3%.
HCV inhibitor: HCV inhibition; Huh7.5.1 HCVcc-Cre infection, luciferase reporter, 44 h; Potency, µM (series often up to 41.8 µM), actives largely listed as inhibitors; 3.4% of 340,000 active; AID 651820; active = well fitted inhibition curve with a large enough effect; inconclusive = small, poorly fitted or top-dose-only effect, or another doubt; inactive = no such curve, though single readings can be large or run the other way
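Cells (1,000/well) were plated 4 h before compound, then infected with HCVcc-Cre virus (~0.5 moi). After 44 h further culture, infection was read as luciferase luminescence following a 15 min substrate incubation at room temperature.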
FMDV antiviral: antivirals against foot and mouth disease virus; Potency, µM (doses to about 57.9 µM), most hits filed as inhibitors; 1.2% of 410,000 active; FMDV antiviral cell-based qHTS; calls by dose curve; tested in HEK293T cells; note: read-out not given here; nearly all actives have a fitted effect of over 45% in size
VACV mCherry inh: inhibitors of vaccinia virus infection (mCherry reporter signal) | Vaccinia virus mCherry reporter infection, fluorescence | 0.63% of 310,000 active | Potency, µM (top dose mostly 36.5 µM), actives largely listed as inhibitors | AID 720579; calls by dose curve; tested in A549 cells; note: nearly all actives have a fitted effect of over 35% in size
Vaccinia Venus: inhibitors of vaccinia virus (Venus reporter); Vaccinia virus Venus reporter expression, fluorescence; Potency, µM (highest dose often 36.5 µM), hits mostly inhibitors; 0.46% of 330,000 active; AID 720580; calls by dose curve; tested in A549 cells; note: nearly all actives have a fitted effect of over 30% in size
HCMV inh: blocks human cytomegalovirus replication | HFF cells, HCMV-luciferase reporter, 72 h; hits give low values | AID 1259415 | 4.5% of 410,000 active | activity change, negative = inhibition, % at 57.5 µM; in the data active = activity change below about -60%; inconclusive = no clear call, values can overlap the other calls; inactive = above about -39%
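Two compound doses tested in HFFs infected with HCMV-luciferase, MOI 1 PFU/cell, 72 h at 37C. Lysate luminescence read with OneGlo; data normalized against buffer-only and 10uM Salinomycin inhibitor controls.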
Large screens that a line does not name were inactive.

COc1cccc(-c2nc(-c3ccc4c(c3)-c3ccccc3S4(=O)=O)c(-c3ccccc3)[nH]2)c1OC	HCV inhibitor inconclusive (no result: VACV mCherry inh)
COc1cc(C(=O)N2CCCC(C)(C(=O)NS(=O)(=O)C3CC3)C2)cc(OC)c1OC (centres undefined)	none (no result: HCV inhibitor)
Cc1cc(C)c2cc(C#N)c(SCC(=O)Nc3cc(C)on3)nc2c1	HCMV inh -61
Cc1ccc(-c2nc(N/N=C/c3ccncc3)c3ccccc3n2)cc1	FMDV antiviral 1µM
CCOc1c(Cl)cc(CNc2ccc(N3CCCC3)cc2)cc1OC	HCMV inh -65
COC(=O)[C@H](Cc1ccccc1)NC(=O)/C=C/[C@H]1O[C@@H](n2ccc(=O)[nH]c2=O)[C@H](O)[C@@H]1O	none (no result: HCV inhibitor)
O=C(N/N=C\c1cccc(Cl)c1)c1n[nH]c2c1CCCC2	Vaccinia Venus inconclusive
Clc1ccc(C2=NN(c3ccccc3)C(c3ccco3)C2)cc1 (centres undefined)	none
COc1ccc([N+](=O)[O-])cc1NC(=O)CSc1nc(C)cc(C)n1	HCV inhibitor inconclusive, HCMV inh inconclusive
O=C(CSc1n[nH]c(-c2cccs2)n1)N1CCN(S(=O)(=O)c2ccc3ccccc3c2)CC1	HCV inhibitor inconclusive, FMDV antiviral 22.4µM, Vaccinia Venus inconclusive
CCOc1cc(/C=C(/C#N)C(=O)Nc2ccc(O)cc2)cc(Br)c1O	VACV mCherry inh inconclusive, HCMV inh -60.7
CCOC(=O)c1c(-c2cccs2)csc1NC(=O)CC(C)C	HCV inhibitor inconclusive
C=CC[C@H](CC(=O)N(CCO)Cc1ccccc1)C(=O)N[C@H](COC(=O)[C@@H](CC=C)Cc1ccc(F)cc1)Cc1c[nH]c2ccccc12	HCV inhibitor inconclusive, FMDV antiviral inconclusive, Vaccinia Venus inconclusive
CCn1ncc(C2=NOC(C(=O)Nc3c(C)n(C)n(-c4ccccc4)c3=O)C2)c1C (centres undefined)	none
COc1cccc(NC(=O)C(=O)NCC2CCCN2S(=O)(=O)c2ccccc2)c1 (centres undefined)	HCV inhibitor 11.2µM
COc1c(C(=O)Nc2nccs2)ccc2ccccc12	none (no result: VACV mCherry inh, Vaccinia Venus)
Cc1c(N=C2N=C(NC(=O)c3cccs3)c3ccccc32)c(=O)n(-c2ccccc2)n1C	HCV inhibitor 10µM, FMDV antiviral inconclusive
COc1ccc(NC(=O)CSc2nccn2-c2ccccc2)cc1	none (no result: VACV mCherry inh)
COc1cccc(/C=C2\SC(=S)N(CCCC(=O)N3CCCCC3CCO)C2=O)c1 (centres undefined)	HCV inhibitor inconclusive, HCMV inh -109.7 (no result: VACV mCherry inh, Vaccinia Venus)
COc1ccc(C(=O)CN(Cc2ccccc2)C2=NCCS2)cc1	none
COc1ccc(NC(=O)COc2ccc(N(C)S(=O)(=O)c3ccc(C)cc3)cc2)cc1	HCV inhibitor inconclusive, FMDV antiviral inconclusive
Cn1ncnc2c(=O)n(C)c(=O)nc1-2	HCV inhibitor 0.5µM, FMDV antiviral 1.6µM (no result: VACV mCherry inh, Vaccinia Venus, HCMV inh)
Cc1c(C(=O)NCCCN2CCCC2=O)oc2ccc(S(=O)(=O)N3CCOCC3)cc12	none (no result: VACV mCherry inh, Vaccinia Venus)
CCCCC1(Cc2ccc([N+](=O)[O-])cc2)C(=O)N(c2ccccc2)N(c2ccccc2)C1=O	HCV inhibitor 12.6µM, FMDV antiviral inconclusive, VACV mCherry inh inconclusive, Vaccinia Venus inconclusive, HCMV inh -97.7
O=C(Nc1ccc(Cl)c(Cl)c1)Nc1ccc(Br)cc1F	HCV inhibitor inconclusive, FMDV antiviral inconclusive, VACV mCherry inh inconclusive, Vaccinia Venus inconclusive, HCMV inh -99.3
C[C@H](CO)NC(=O)[C@H](C)[C@H]1C[C@]1(C)[C@H](NC(=O)OCc1ccccc1)c1ccccc1	none
S=C(NCc1ccc(Cl)cc1)NC1CCN(Cc2ccccc2)CC1	HCV inhibitor 4µM, Vaccinia Venus inconclusive, HCMV inh -89
CCOc1ccc(/C=N/NC(=O)C(=O)N2CCCCCC2)c2ccccc12	HCV inhibitor inconclusive (no result: VACV mCherry inh, Vaccinia Venus)
COC(=O)c1c(-c2cccs2)csc1NC(=O)c1ccc(Cl)cc1	none (no result: HCV inhibitor)
Cc1sc2ncnc(N3CCOCC3)c2c1C	FMDV antiviral inconclusive, HCMV inh -66.0
CCCc1[nH]nc2c1C(c1ccccc1OCC)C(C#N)=C(N)O2 (centres undefined)	none (no result: VACV mCherry inh, Vaccinia Venus)
CCS(=O)(=O)N1CC(=O)N(c2cccc(C)c2C)C(C)(C(=O)NC2CCCCC2)C1 (centres undefined)	none (no result: HCV inhibitor)
Cc1ccc(F)cc1C(=O)N1CCCCC1c1cc(C(=O)NC(C)C)no1 (centres undefined)	none (no result: HCV inhibitor)
C=CC[C@@H](CC(=O)N(CCO)Cc1ccccc1)C(=O)N[C@@H](COC(=O)[C@H](CC=C)CC(=O)OC(C)(C)C)Cc1c[nH]c2ccccc12	HCV inhibitor inconclusive, VACV mCherry inh inconclusive, Vaccinia Venus 11µM
c1ccc(CNc2ncnc3sc4c(c23)CCC4)nc1	FMDV antiviral inconclusive (no result: VACV mCherry inh)
Oc1ccc(C(c2nnnn2CCc2ccccc2)N2CCN(c3nc4ccccc4s3)CC2)cc1 (centres undefined)	HCV inhibitor 12.6µM
CCS(=O)(=O)N1CCc2cc(OC)c(OC)cc2C1	none
C#CCOCCOCCOCCNc1nc(N2CCN(C(=O)CCCCCCCCCCNC(=O)[C@@H](CCC(=O)O)n3cc(CCCCCN)nn3)CC2)nc(N2CCN(C(=O)CCCCCCCCCCNC(=O)[C@H]([C@@H](C)CC)n3cc(CCCCCN)nn3)CC2)n1	HCV inhibitor inconclusive, Vaccinia Venus inconclusive (no result: HCMV inh)
Cc1ccc(Nc2sc(C(=O)c3ccccc3)c(N)c2C(=O)Nc2ccc(Cl)cc2)cc1	VACV mCherry inh inconclusive, Vaccinia Venus inconclusive, HCMV inh -103 (no result: HCV inhibitor)
Clc1ccc(CN2CCC(c3ccccc3)CC2)cc1	HCMV inh -103
CCOC(=O)c1noc2nc(C)n(CC(=O)Nc3ccc(Br)cc3C)c(=O)c12	none (no result: HCV inhibitor)
CCOC(=O)CNC(=O)C(CO)NC(=O)OCc1ccccc1 (centres undefined)	HCMV inh -100
Cc1ccc(-c2nc(CS(=O)CC(=O)N3CCN(c4cccc(Cl)c4)CC3)c(C)o2)cc1 (centres undefined)	HCMV inh inconclusive (no result: HCV inhibitor)
CCC(=O)Nc1ccc(NC(=O)c2cccc3c(Br)cccc23)cc1	none (no result: VACV mCherry inh, Vaccinia Venus)
CCOc1ccc(CCNC(=O)COC(=O)/C=C/c2ccccc2)cc1OCC	HCMV inh -86.8
COc1cc(C(=O)NCCc2sc(-c3ccc(C)cc3)nc2C)cc(OC)c1OC	none (no result: HCV inhibitor)
CN(C(=O)CSc1nnnn1-c1ccc(O)cc1)C1CCCCC1	none (no result: VACV mCherry inh, Vaccinia Venus)
COc1ccc(CCNC(=O)c2nn(C)c3c2CS(=O)(=O)c2ccccc2-3)c(OC)c1	HCV inhibitor 11.2µM, FMDV antiviral inconclusive, HCMV inh inconclusive
C/C(=N\NC(=O)c1ccc(CN2CCOCC2)cc1)c1cccc([N+](=O)[O-])c1	HCV inhibitor inconclusive, FMDV antiviral inconclusive (no result: VACV mCherry inh, Vaccinia Venus)
CSc1nc(N)nc(SCC(=O)c2ccc(C)cc2)c1C#N	HCV inhibitor inconclusive (no result: VACV mCherry inh)
Cc1c(O)ccc(/C=N/Nc2nc(-c3cccnc3)nc3ccccc23)c1O	HCV inhibitor 25.1µM, HCMV inh -75.2
COC(=O)C1=C(C)N(Cc2cccc(C(F)(F)F)c2)C(=NCc2ccc(C(F)(F)F)cc2)NC1c1cccc(F)c1 (centres undefined)	HCMV inh -99 (no result: HCV inhibitor, FMDV antiviral, VACV mCherry inh, Vaccinia Venus)
Fc1ccccc1N=C1NN=C(c2ccccc2)CS1	HCV inhibitor inconclusive, Vaccinia Venus inconclusive, HCMV inh -98.1
Nn1cnnc1N/N=C/c1cc(Br)cc(Br)c1O	HCV inhibitor inconclusive, VACV mCherry inh 8.91µM, Vaccinia Venus inconclusive, HCMV inh inconclusive
O=C(c1ccccc1)N1CCN(c2ncnc3sc4c(c23)CCC4)CC1	HCV inhibitor inconclusive, FMDV antiviral 22µM, HCMV inh inconclusive (no result: VACV mCherry inh, Vaccinia Venus)

Assay outcomes from PubChem BioAssay.
